Laboratory results reported in ChEMBL document CHEMBL3988442, “University of Dundee, Small-Polar-MMV Screening Library” (2021).
About 13,000 (27%) of roughly 48,000 compounds showed an effect of 50% or more. The list shows a part of the results.

System: Wolbachia pipientis
Assay: Anti-Wolbachia Cell-Based Screen
Type: functional
Design: scale not given: in the data most compounds retested in dose-response had high values
Conditions: 5 µM

| SMILES | Percent Effect [%] |
| --- | --- |
| O=C(C1COc2ccccc2O1)N1Cc2cnn(CCO)c2C1 (stereo unspecified) | -44.4 |
| O=C(c1ccc(F)cc1F)N1CC[C@H](O)[C@@H](N2CCOCC2)CC1 | 0.4748 |
| O=C(NC[C@H]1OC[C@@H](NCc2ccccc2F)[C@@H]1O)c1ccc(F)cc1 | -2.288 |
| CNC(=O)c1ccc(-c2ccccc2)n1C | -8.126 |
| Cn1cc(CN2CCc3nc4ccccc4c(=O)n3CC2)cn1 | 97.31 |
| Cc1noc(C)c1CN1CCn2cc(CN3CCCC3)nc2C1.O=C(O)C(F)(F)F.O=C(O)C(F)(F)F | 117.4 |
| Cc1cc(C)n(C2CCN(S(=O)(=O)N3CCOCC3)CC2)n1 | 108 |
| CC(C(=O)NCc1ccc(N2CCNC(=O)C2)cc1)c1cccs1 (stereo unspecified) | 88.68 |
| COc1ncccc1CNCc1c(C(C)C)nn(C)c1N(C)C | 7.273 |
| CNS(=O)(=O)c1cccc(C(C)NCc2ccccc2OC)c1 (stereo unspecified) | -4.064 |
| O=C1CCCCCN1CCC(=O)N1CCCC(c2ccn[nH]2)C1 (stereo unspecified) | 2.164 |
| CCN1CCC(NC(=O)CN2CCCCC2Cn2cccn2)CC1 (stereo unspecified) | 8.022 |
| O=C(Nc1ccc(-c2csnn2)cc1)N1CCC(N2CCCC2)C1 (stereo unspecified) | 0.9 |
| Cl.O=C(C1CCCC1)N1C[C@@H](c2ccsc2)[C@@H]2CN(C3CCCC3)CC[C@@H]21 | 194.4 |
| COc1ccnc(N(C)Cc2ccco2)n1 | 6.13 |
| O=C(O)C(F)(F)F.c1ccc(CN2Cc3nccn3CC(Cn3cncn3)C2)nc1 (stereo unspecified) | 98.39 |
| COc1cccc2c1OCCCN(c1nc(N)nc3c1CCNC3)C2 | -2.498 |
| COCCc1noc(CNC2CCSC2)n1 (stereo unspecified) | 7.087 |
| COCCN(C)C[C@@H]1CN(C(=O)c2ccoc2)C[C@@H]1CO | -5.57 |
| Cc1nnc2ccc(C(=O)N3CCSC(C)(C)C3)cn12 | -5.569 |
| CCN(Cc1cccc(F)c1)c1ccc2nnnn2n1 | 20.24 |

| SMILES | Percent Effect [%] |
| --- | --- |
| c1nc(CSc2nnc(C3CC3)s2)cs1 | -11.09 |
| O=C(O)c1cc2n(n1)CCCN(C(=O)CCc1c[nH]c3ccccc13)C2 | -8.48 |
| O=C(c1ccc(Cn2cccc2)cc1)N1CCN(CCO)CC1 | 94.5 |
| CC(CC#N)N(C)Cc1ccc(F)cc1F (stereo unspecified) | -4.017 |
| Cc1nnc([C@@H]2CC[C@@H]3[C@@H](CCN3C3CCOCC3)O2)o1 | -2.772 |
| CCOC(=O)CNc1nc(C(C)(C)C)nc2c1cnn2C | 2.145 |
| COCCN1CCC(NCc2cccc(F)c2)C1 (stereo unspecified) | 4.631 |
| O=C(Cn1cncn1)NCC1CCN(Cc2ccccc2Cl)CC1 | -9.372 |
| COC(=O)CCN1CCC(C(=O)c2cc(F)ccc2F)CC1 | -15.76 |
| CN1CCOC(C(=O)Nc2nc(-c3ccccc3F)n[nH]2)C1 (stereo unspecified) | -6.828 |
| Nc1nc(C2CCN(C(=O)c3cnccn3)CC2)cs1 | 113.4 |
| CC(C)c1ccc(-n2cc(O)c(C(=O)N3CCC(C(N)=O)CC3)n2)cc1 | -5.795 |
| Cc1ccc(C(=O)N2CCCC(N)CC2)cc1N1CCNC1=O (stereo unspecified) | -4.611 |
| Cc1cnn(CC2CN(Cc3nc(-c4ccoc4)no3)CCO2)c1 (stereo unspecified) | -0.2172 |
| Cc1cc(C)n(-c2ccc(N3CCC(O)CC3)nc2)n1 | -17.54 |
| C=C(C)COc1cccc(C(=O)N2CCC3(CCOCC3)CC2)c1 | 0.8095 |
| O=C1CN(Cc2cn(CC3CCN(C4CCSCC4)CC3)nn2)CCN1 | -10.54 |
| CS(=O)(=O)NC[C@]12COC[C@H]1CN(C(=O)c1ccoc1)C2 | -2.074 |
| NC(=O)c1nc(CN2CCOC(C(F)(F)F)C2)no1 (stereo unspecified) | -3.309 |
| Cc1cc(C(=O)N2CCC(c3nnc(Cn4ccnc4)n3C)CC2)cs1 | 95.2 |
| CCOCC(O)CN1CCN(C(=O)c2cc(C)ccc2OC)CC1 (stereo unspecified) | 91.25 |

| SMILES | Percent Effect [%] |
| --- | --- |
| COCC1CN(S(=O)(=O)c2ccccc2)Cc2ncnn2C1 (stereo unspecified) | 2.623 |
| O=C(NCCNc1ccccn1)N1CCSCC1 | 1.97 |
| Cc1cc(C(C)NC(=O)c2cnc3onc(C)c3c2)c(C)o1 (stereo unspecified) | 7.597 |
| Cn1ncc(N2CCC(CNC3Cc4ccccc4C3)C2)cc1=O (stereo unspecified) | -0.06487 |
| Cn1cc(N2CCCC(Oc3ccc(F)cc3Cl)C2=O)cn1 (stereo unspecified) | 5.607 |
| CN(c1cccnn1)[C@@H]1CC[C@@H]2CN(Cc3cccc(C(=O)O)c3)C[C@@H]21 | 111.9 |
| CCc1nc(Cn2c(=O)n(CC)c3ccccc32)no1 | -6.157 |
| O=C1NCCN1C1CCCN(Cc2nnc(-c3ccc(F)cc3)o2)C1 (stereo unspecified) | 8.098 |
| Cc1ncsc1C(=O)N1CCN(Cc2cscn2)CC1 | 129.9 |
| Cc1nc(C)c(C)c(N(C)CCCc2nccn2C)n1 | 1.22 |
| CC(C)Oc1ccccc1CNC(=O)c1[nH]ncc1Br | 24.22 |
| CN1CCCC[C@@H]2[C@H]1[C@@H](c1ccccc1)CCN2C(=O)c1ccccn1 | 98.54 |
| CC(=O)Nc1ccc([C@@H](O)[C@H]2COCC(=O)N2CC(C)C)cc1 | -7.535 |
| CCC(C)N(Cc1sccc1C)C(=O)c1ccc2cccnc2n1 (stereo unspecified) | 114.4 |
| N#Cc1cccnc1NCCNC(=O)N1CCCSCC1 | -6.239 |
| Cc1nc(CN2CCCC(NCCOCC(F)(F)F)C2)no1 (stereo unspecified) | -2.958 |
| COc1ccc(C(=O)NCC(c2cccn2C)N2CCN(C)CC2)cc1 (stereo unspecified) | 104.9 |
| CO[C@H]1CCN(Cc2c(C)noc2C)[C@@H]2CN(Cc3cccnc3)C[C@H]12.O=C(O)C(F)(F)F.O=C(O)C(F)(F)F.O=C(O)C(F)(F)F | 114.1 |
| CC(NC1(CNS(=O)(=O)N(C)C)CCCC1)c1ccccc1 (stereo unspecified) | -3.44 |
